G9a inh: blocks human histone lysine methyltransferase G9a; Q96KQ7; G9a H3K9 monomethylation, AlphaScreen, 2 h; Potency, µM (series often up to 102 µM), inactives show at the highest dose activity, negative = inhibition, actives largely listed as inhibitors; 8.8% of 350,000 active; AID 504332; note: potency is the fitted concentration of half-maximal effect; % is set by controls: 0 for no effect and ±100 for the full control effect; nearly all actives have a fitted effect of over 75% in size
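Step 1: enzyme (final 20 nM) with compound, 15 min RT. Step 2: substrate peptide 500 nM and SAM 20 uM, 2 h RT. Step 3: anti-H3K9me1 antibody and AlphaScreen beads, 10 min, then plate read.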
HP1b binding inh: blocks HP1-beta chromodomain binding to methylated histone tails; P83916; AlphaScreen HP1-beta / biotin-H3K9me3 peptide binding; Potency, µM (titrated, usually from 114 µM), for inactives: at the top dose activity change, negative = inhibition, hits mostly inhibitors; 0.56% of 390,000 active; AID 540317; note: potency is the fitted concentration of half-maximal effect; nearly all actives have a fitted effect of over 70% in size
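HP1-beta protein (50 nM final) preincubated 30 min at room temperature with biotinylated H3(1-18)K9me3 peptide (50 nM) in PBS pH 7.4, 0.01% Tween-20, then compound added for 30 min. AlphaScreen streptavidin donor/nickel chelate acceptor beads (10 ug/mL final), 30 min dark, luminescence read.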
BAZ2B inh: inhibitors of human BAZ2B bromodomain; 4.4% of 360,000 active; AID 504333; Q9UIF8; Potency, µM (highest dose often 114 µM), for the others: top-dose activity change, negative = inhibition, usual class: inhibitors; AlphaScreen BAZ2B-H3K14Ac peptide displacement; note: potency is the fitted concentration of half-maximal effect; % is set by controls: 0 for no effect and ±100 for the full control effect; nearly all actives have a fitted effect of over 60% in size
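AlphaScreen displacement: compounds (up to 110uM) incubated 30 min at room temperature with a preformed 50 nM BAZ2B/50 nM biotinylated H3K14Ac peptide complex in PBS pH 7.4 with Tween-20. Donor and acceptor beads at 10 ug/mL final added, 20 min light-protected before reading.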
JMJD2A Tudor: JMJD2A Tudor domain (human) inhibition; Potency, µM (top dose mostly 114 µM), for the others: top-dose activity change, negative = inhibition, hits mostly inhibitors; AID 504339; 4.4% of 390,000 active; O75164; AlphaScreen JMJD2A-Tudor / H3K4me3 peptide binding; note: potency is the fitted concentration of half-maximal effect; % is set by controls: 0 for no effect and ±100 for the full control effect; nearly all actives have a fitted effect of over 50% in size
L3MBTL1 inh: blocks human L3MBTL1; AlphaScreen L3MBTL1–H3K9me1 peptide binding; Potency, µM (series often up to 57.1 µM), without a hit: top-dose activity, negative = inhibition, hits mostly inhibitors; 0.66% of 230,000 active; AID 485360; note: potency is the fitted concentration of half-maximal effect; % is set by controls: 0 for no effect and ±100 for the full control effect; nearly all actives have a fitted effect of over 60% in size
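L3MBTL1 50 nM + b-AHA-H3(1-15)K9me1 75 nM, 30 min RT; compound added, 30 min RT; streptavidin donor/Ni-chelate acceptor beads 10 ug/mL each final, 30 min RT dark; AlphaScreen read.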
PI5P4K alpha inh: blocks human PI5P4K alpha kinase activity; PI5P4Kalpha enzyme, ADP-Glo luminescence, 60 min; stronger effect = lower value; max response, %; 1.2% of 330,000 active; active = max response of -50% or lower; inconclusive = between -30% and -50%; inactive = -30% or higher; note: value at the top dose of about 77 µM; % is set by controls: 0 for no effect and ±100 for the full control effect
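Human PI5P4Kalpha with substrate in 0.038 M HEPES pH 7.4, 0.28 mM EGTA, 0.1% CHAPS, 5% DMSO; reaction started with 5 microM ATP (final), 60 min at room temperature. ADP formed read by ADP-Glo luminescence.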
The depositor's hits bear a star; ? = inconclusive; . = no result shown; [ ] = another dose, or the depositor's remark. Most compounds without a hit are left out; they make up all but 11% or so of the library. Unless noted, calls come from the whole dose curve; as a rule, active = well fitted inhibition curve with a large enough effect; inconclusive = small, poorly fitted or top-dose-only effect; inactive = no such curve, though single readings can be large or run the other way.

SMILES	G9a inh	HP1b binding inh	BAZ2B inh	JMJD2A Tudor	L3MBTL1 inh	PI5P4K alpha inh
COc1ccc(OC(C)C(=O)NCc2nc(-c3cccc(C)c3)no2)cc1 (stereo unspecified)	14%[59 µM]	60%	2%	9%	.	.
NC(=O)CC[C@@H]1NC(=O)[C@H](CO)NC(=O)c2cc([N+](=O)[O-])cc(I)c2NCCC[C@@H](C(N)=O)NC(=O)[C@H](Cc2ccc(O)cc2)NC1=O	50µM*	13%	?	-36%	-9%	-14
COc1ccc(/C=C2\SC(=S)N(CCCC(=O)N3CCOCC3)C2=O)cc1	.	-36%	.	50µM*	.	12
CCCCNC(=O)CCCn1c(=O)c2ccccc2n(Cc2ccc(Cl)cc2)c1=O	35%[59 µM]	64%	-1%	-3%	.	.
CCOC(=O)C1C(=O)NC(SCC(=O)OC)=C(C#N)C1c1ccccc1OCC (stereo unspecified)	0%[59 µM]	46%	0%	-9%	.	.
Cc1c(C(=O)N2CCN(c3ccccc3)CC2)oc2c1C(=O)CC(C)(C)C2	16%	19%	-25%	-10%	.	-1
COc1ccc(S(=O)(=O)N2CCN(CC(=O)Nc3ccc(C)c(F)c3)CC2)cc1	45µM*	16%	5%	-20%	-8%	9
Cc1ccccc1NC(=O)CSc1nc(N)c2c3c(sc2n1)CSC(C)(C)C3	?	79µM*	?	-25%	-5%	-2
COc1cc(F)c(S(=O)(=O)N2CCCN(S(=O)(=O)c3ccc4c(c3)OCCO4)CC2)c(F)c1	.	.	.	-16%	.	.
COCc1nn2c(=O)cc(N3CCNCC3)nc2s1	.	.	.	-3%	.	.
COc1cccc(C(=O)N2CCN(Cc3ccccc3[N+](=O)[O-])CC2)c1	11µM*	?	?	22µM*	-1%	1
O=S(=O)(c1ccc(F)cc1)N1CCC(N2CCCC2)CC1	?	?	?	20µM*	?	6
CC1CCCN(CCCN2C(=O)C3C(C(=O)Nc4ccc(Cl)cc4)C4C=CC3(O4)C2C(=O)NC2CCCCC2)C1 (stereo unspecified)	45µM*	-24%	-3%	-16%	.	0
C#CCOCCOCCOCCNc1nc(N2CCN(C(=O)C([C@@H](C)O)n3cc([C@@H](N)CCCCN)nn3)CC2)nc(N2CCN(C(=O)[C@H](CCCCN)n3cc([C@@H](N)CC(N)=O)nn3)CC2)n1 (stereo partly specified)	.	13%	.	79µM*	2%	-11
CCc1ccccc1NC(=O)Cn1nnc(C(=O)NCc2ccco2)c1N	6%[59 µM]	10%	.	-14%	.	.
COc1ccc(Cl)cc1NC(=O)Cn1c(=O)n(Cc2cccs2)c(=O)c2cccnc21	13%[59 µM]	9%	1%	-17%	.	.
CC(=O)c1c(C)[nH]c(C(=O)OCC(=O)Nc2ncc(Cl)c(C)c2Cl)c1C	22%[59 µM]	11%	-39%	-31%[57.1 µM]	-11%	-54*
O=C(NC(=S)NNC(=O)c1ccco1)c1ccccc1	25µM*	19%	4%	-29%	.	-18
CCOc1ccccc1C(=O)NCc1ccc2c(c1)CCN2C(=O)c1ccccc1	0%[59 µM]	27%	-1%	-13%	.	.
O=C(OCc1ccccc1)c1ccc2c(c1)-c1ccccc1C2=O	5µM*	-3%	-29%	-29%	-3%	14
Cc1cc(C)cc(NC(=S)/C(=C(\[O-])c2ccc(Cl)cc2Cl)[n+]2ccccc2)c1	?	-8%	?	1%[11.4 µM]	-24%	-10
O=c1ccsn1Cc1ccccc1	?	?	56µM*	40µM*	.	?
Cc1ccc([N+](=O)[O-])cc1-c1[nH]c(-c2ccc(O)c(O)c2)nc1-c1ccccc1	?	-43%	28µM*	40µM*	.	.
CCOC(=O)c1ccc(N2C(=O)CC(C(=O)OC)=C2C)cc1	-39%[59 µM]	-9%	-4%	-32%	-17%[11.4 µM]	-6
Cc1cc(C)n(C(=O)CSc2nnc(SCC(=O)n3nc(C)cc3C)s2)n1	79µM*	25%	22%	-26%	6%	-19
SMILES	G9a inh	HP1b binding inh	BAZ2B inh	JMJD2A Tudor	L3MBTL1 inh	PI5P4K alpha inh
COc1ccccc1C(=O)n1nc(-c2ccccc2)nc1NCc1ccc(Cl)cc1	5%[59 µM]	53%	5%	-5%	.	.
Cc1cccc(/C=C(\C(=O)C(=O)O)c2ccc3ccccc3n2)c1	?	63%	.	-10%	14%	1
CCOC(=O)c1cc(-c2ccccc2)n(CCCC(=O)Nc2cccc(C)c2C)c1C	-30%[59 µM]	29%	3%	?	.	.
CCOc1cccc(C2C=C(c3ccc4c(c3)OCO4)NC(c3ccc(Cl)cc3)N2)c1O (stereo unspecified)	.	-9%[57 µM]	.	-9%[57.1 µM]	.	.
O=C(NCc1ccccc1)C(CCc1ccccc1)n1c(=O)c(-c2ccccc2)nc2ccccc21 (stereo unspecified)	.	.	.	.	.	-22
Cc1ccc(OCC(=O)N2CCC(N3CCCCCC3)CC2)cc1	?	-46%	56µM*	6.3µM*	-2%	4
CN1CCN(NC(=O)c2cn(-c3ccccc3)nc2-c2ccc(OC(F)F)cc2)CC1	79µM*	25%	-29%	-22%	.	-1
O=C(Nc1ccc2c(c1)C(=O)OC2)c1ccccc1Cl	50µM*	14%	22%	-6%	.	-2
COc1ccccc1CNC(=O)c1cc2cccc3c2n1CCS3	-2%[59 µM]	15%	-4%	-12%	.	.
COc1ccccc1NS(=O)(=O)c1cc([N+](=O)[O-])ccc1N/N=C/c1sc(N2CCOCC2)nc1-c1ccccc1	40µM*	?	?	-12%	-9%	2
CCOc1cc(C2NN=C(c3ccc(C)cc3)S2)ccc1O (stereo unspecified)	19%[59 µM]	32%	-3%	-12%	23%	-5
O=C(CSc1ccc2ccccc2c1)Nc1ncccn1	45µM*	32%	-2%	-7%	4%	-1
Cc1ccccc1OC(C)C(=O)NCCNC(=O)C(C)Oc1ccccc1C (stereo unspecified)	.	22%[57 µM]	.	-7%[57.1 µM]	.	.
CN(C)c1ccc(C(=O)NCc2ccc3c(c2)OCO3)cc1	2%	28%	-28%	-21%	-9%	0
c1cc2c(cc1-c1csc(NNC3=NCCCCC3)n1)OCCO2	6.3µM*	?	35µM*	-26%[11.4 µM]	.	-14
COc1ccc(CNC(=O)c2cc3c(=O)n(Cc4ccco4)ccc3nc2C)c(OC)c1	12%[59 µM]	23%	-25%	-15%	.	.
Cc1ccc(NC(=O)CN(C)S(=O)(=O)c2cnc[nH]2)cc1	5%[59 µM]	51%	-6%	-3%	.	.
CCN1C(=O)C(Cc2nc3ccccc3c(=O)n2-c2ccc(OC)cc2)c2cc(C)ccc21 (stereo unspecified)	?	2%	?	?	.	.
N=C1C=CC=C2C1=NC1(CCCCC1)N2O	?	?	45µM*	?	-29%	.
Fc1ccc(C(c2nnc(-c3ccccc3)o2)N2CCN(c3ccccc3)CC2)c(Cl)c1 (stereo unspecified)	3%[59 µM]	-20%	-31%	-27%	.	.

Screening results as filed in PubChem BioAssay.
